Data from PubChem BioAssay (Tox21).
Values joined by “and” are separate entries in the source; they are usually repeats but may differ in a detail not shown here. Equal entries are not always repeated. Inconclusive results are not listed. The source holds several records for some structures; these can differ, active in one and inactive in another. Active and inactive are the calls of the source. The call rests on the fitted dose curve.

Columns and labels:
[1] = target: Acetylcholinesterase (Homo sapiens) (UniProt P22303); experiment: Acetylcholinesterase (AChE) small molecule antagonists: colormetric cell-based qHTS assay (AID 1347395); further: nearly all actives have a fitted effect of over 30% in size; further: potency means the concentration at half of the fitted maximal effect
Chain of Acetylcholinesterase (Homo sapiens) (P22303 whole entry, looked up): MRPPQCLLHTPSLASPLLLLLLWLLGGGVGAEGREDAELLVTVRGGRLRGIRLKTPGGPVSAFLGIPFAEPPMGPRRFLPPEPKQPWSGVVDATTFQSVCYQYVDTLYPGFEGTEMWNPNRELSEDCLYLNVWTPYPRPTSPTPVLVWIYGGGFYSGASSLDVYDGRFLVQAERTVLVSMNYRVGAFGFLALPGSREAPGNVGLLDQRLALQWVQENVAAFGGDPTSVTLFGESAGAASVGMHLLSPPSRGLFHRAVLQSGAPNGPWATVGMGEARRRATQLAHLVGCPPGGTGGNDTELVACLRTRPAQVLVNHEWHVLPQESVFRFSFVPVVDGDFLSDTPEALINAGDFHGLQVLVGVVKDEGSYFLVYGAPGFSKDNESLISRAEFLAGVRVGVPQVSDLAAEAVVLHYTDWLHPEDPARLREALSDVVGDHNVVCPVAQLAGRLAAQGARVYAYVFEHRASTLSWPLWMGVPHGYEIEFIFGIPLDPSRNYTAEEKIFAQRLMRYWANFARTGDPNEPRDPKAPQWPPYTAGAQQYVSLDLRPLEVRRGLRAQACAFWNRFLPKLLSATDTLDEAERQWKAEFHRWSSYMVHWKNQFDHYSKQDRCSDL
Method in brief: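 SH-SY5Y cells, plated overnight at 37 C, were exposed to compounds for 30 min at 37 C and 5% CO2. Acetylthiocholine plus DTNB was then added, and thiocholine from endogenous AChE was quantified colorimetrically after 90 min at 37 C.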

[2] = target: Acetylcholinesterase (Homo sapiens) (UniProt P22303); experiment: Acetylcholinesterase (AChE) small molecule antagonists: enzyme-based qHTS assay (AID 1347397); details: Potency: AChE enzyme activity inhibition; outcome: AChE enzyme activity inhibition; further: nearly all actives have a fitted effect of over 55% in size
Method in brief: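 Human recombinant acetylcholinesterase; substrate acetylthiocholine; thiocholine quantified with DTNB (colorimetric). Compound preincubation 30 min RT; reaction 10 min RT.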

[3] = target: Acetylcholinesterase (Homo sapiens) (UniProt P22303); experiment: Acetylcholinesterase (AChE) small molecule antagonists: fluorescence cell-based qHTS assay (AID 1347398); details: Potency: AChE activity; outcome: AChE activity; further: nearly all actives have a fitted effect of over 50% in size
Method in brief: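 Thiocholine generated from acetylthiocholine by SH-SY5Y cell AChE is detected with Thiolite Green (Ex/Em 490/520 nm) after 40 min at room temperature, following 30 min compound pretreatment at 37 C.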

[4] = target: Acetylcholinesterase (Homo sapiens) (UniProt P22303); experiment: Acetylcholinesterase (AChE) small molecule antagonists: enzyme-based qHTS assay with human liver microsomes (AID 1347399); details: Potency: qHTS inhibition; outcome: qHTS inhibition; further: nearly all actives have a fitted effect of over 60% in size
Method in brief: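 Recombinant human AChE (50 mU/mL in the enzyme mix) and human liver microsomes (0.25 mg/mL final) were preincubated with compound and NADPH (0.25 mg/mL final) for 30 min at 37 C. Acetylthiocholine/DTNB was then added; thiocholine was read colorimetrically after 10 min at room temperature.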

Measured: Potency

Clc1ccccn1
inactive: [1] | [2] | [3] | [4]

Cn1sccc1=O
inactive: [2] | [3] | [4]
inactive and 71 µM (active): [1]

O=C(c1ccc(O)cc1)c1ccc(Cl)cc1
inactive: [1] | [2] | [3] | [4]

CCC(C)c1ccccc1O (stereo not given)
inactive: [1] | [2] | [3] | [4]

CC(C)CC(=O)CC(C)C
inactive: [1] | [2] | [3] | [4]

O=C1CCCCC1C1CCCCC1 (stereo not given)
inactive: [1] | [2] | [3] | [4]

CCCCCCCC(OC)OC
inactive: [1] | [2] | [3] | [4]

Nc1ccc(S(=O)(=O)Nc2ccc(Cl)nn2)cc1
inactive: [1] | [2] | [3] | [4]

CCc1ccc(O)cc1
inactive: [1] | [2] | [3] | [4]

Cc1ccc2ccccc2c1[N+](=O)[O-]
inactive: [1] | [2] | [3] | [4]

COc1cc2[nH]c(=O)[nH]c(=O)c2cc1OC
inactive: [1] | [2] | [3] | [4]

NS(=O)(=O)O
inactive: [1] | [2] | [3] | [4]

IC(I)I
inactive: [1] | [2] | [3] | [4]

Cl[Si](Cl)(c1ccccc1)c1ccccc1
inactive: [1] | [2] | [3] | [4]

CCCCCCCCS(=O)(=O)Cl
inactive: [1] | [2] | [3] | [4]

CC(C)=CC(=O)O
inactive: [1] | [2] | [3] | [4]

c1ccc2cc(Nc3ccc(Nc4ccc5ccccc5c4)cc3)ccc2c1
inactive: [1] | [2] | [3] | [4]

O=S(=O)(O)C(F)(F)F
inactive: [1] | [2] | [3] | [4]

CC(C)C(=O)Nc1ccc([N+](=O)[O-])c(C(F)(F)F)c1
inactive: [1] | [2] | [3] | [4]

Cc1ccc2c(c1)C(=O)OC2=O
inactive: [1] | [2] | [3] | [4]

O=C1CCCc2ccccc21
inactive: [1] | [2] | [3] | [4]

Cc1ccccc1OCC(O)CO (stereo not given)
inactive: [1] | [2] | [3] | [4]

Cc1ccc(C(=O)Nc2ccc(S(=O)(=O)O)c3cc(S(=O)(=O)O)cc(S(=O)(=O)O)c23)cc1NC(=O)c1cccc(NC(=O)Nc2cccc(C(=O)Nc3cc(C(=O)Nc4ccc(S(=O)(=O)O)c5cc(S(=O)(=O)O)cc(S(=O)(=O)O)c45)ccc3C)c2)c1
inactive: [1] | [2] | [3] | [4]

C[Si]1(C)N[Si](C)(C)N[Si](C)(C)N1
inactive: [1] | [2] | [3] | [4]

CCCCCCCCCCCCOCCOCCOCCOCCOCCOCCOCCOCCOCCO
inactive: [1] | [2] | [3] | [4]

OCCO
inactive: [1] | [2] | [3] | [4]

O=CC1CC=CCC1 (stereo not given)
inactive: [1] | [2] | [3] | [4]

CCC(C)C1N=C(C)C(C)S1 (stereo not given)
inactive: [1] | [2] | [3] | [4]

CC(N)C12CC3CC(CC(C3)C1)C2 (stereo not given)
inactive: [1] | [2] | [3] | [4]

C=C1C(CCl)(CCl)C2(Cl)C(Cl)C(Cl)C1(Cl)C2(Cl)Cl (stereo not given)
inactive: [1] | [2] | [3] | [4]

CC(C)CC(=O)C1C(=O)c2ccccc2C1=O
inactive: [1] | [2] | [3] | [4]

CCOc1cc(NC(C)=O)ccc1C(=O)OC
inactive: [1] | [2] | [3] | [4]

CO[Si](CCCNCCNCCN)(OC)OC
inactive: [1] | [2] | [3] | [4]

COc1ccc(Nc2ccccc2)c(C)c1
inactive: [1] | [2] | [3] | [4]

CC1CCc2cc(F)cc3c(=O)c(C(=O)O)cn1c23 (stereo not given)
inactive: [1] | [2] | [3] | [4]

N#CCCN(CCO)CCO
inactive: [1] | [2] | [3] | [4]

CCCC(C)C(=O)O (stereo not given)
inactive: [1] | [2] | [3] | [4]

CCCCC(CC)COC(=O)CC(C(=O)OCC(CC)CCCC)S(=O)(=O)O (stereo not given)
inactive: [1] | [2] | [3] | [4]

NC(Cc1c[nH]c2ccccc12)C(=O)O (stereo not given)
inactive: [1] | [2] | [3] | [4]

C=CCOC(=O)CCCCCC
inactive: [1] | [2] | [3] | [4]

CCCCN1C(=O)c2ccccc2C1=O
inactive: [1] | [2] | [3] | [4]

N#CCc1ccc(Cl)cc1Cl
inactive: [1] | [2] | [3] | [4]

CC[C@]12CCCN3CCc4c(n(c5ccccc45)C(=O)C1)[C@@H]32
inactive: [1] | [2] | [3] | [4]

CCC(C)(O)CCC=C(C)C (stereo not given)
inactive: [1] | [2] | [3] | [4]

CC(C)(N)C#N
inactive: [1] | [2] | [3] | [4]

CCOC(=O)[C@H](CCc1ccccc1)N[C@@H](C)C(=O)N(CC(=O)O)C1Cc2ccccc2C1
inactive: [1] | [2] | [3] | [4]

Cc1nc2ccc(CN(C)c3ccc(C(=O)N[C@@H](CCC(=O)O)C(=O)O)s3)cc2c(=O)[nH]1
inactive: [1] | [2] | [3] | [4]

Cc1cccc(C(=O)O)c1
inactive: [1] | [2] | [3] | [4]

ClCCOCCOCCCl
inactive: [1] | [2] | [3] | [4]

Cc1c(F)cc2c(=O)c(C(=O)O)cn3c2c1CCC3C (stereo not given)
inactive: [1] | [2] | [3] | [4]

CCCCCCCCS(=O)C(C)Cc1ccc2c(c1)OCO2 (stereo not given)
inactive: [1] | [2] | [3] | [4]

O=C1NCCN1CCO
inactive: [1] | [2] | [3] | [4]

O=C(O)CCCCCCC(=O)O
inactive: [1] | [2] | [3] | [4]

Cc1ccc(S(=O)(=O)NC(=O)NC2CCCC2)cc1
inactive: [1] | [2] | [3] | [4]

CCCCCCCCCCCC(=O)OCC(O)CO (stereo not given)
inactive: [1] | [2] | [3] | [4]

CSc1ccc(C=O)cc1
inactive: [1] | [2] | [3] | [4]

COCCOC[C@H](CC1(C(=O)NC2CCC(C(=O)O)CC2)CCCC1)C(=O)Oc1ccc2c(c1)CCC2 (stereo not given in full)
inactive: [1] | [2] | [3] | [4]

O=C(O)c1ccccc1S
inactive: [1] | [2] | [3] | [4]

C[C@@H]1[C@H](O)[C@@H](C)/C=C/C=C\C=C\C=C\C=C\C=C\C=C\[C@H](O[C@@H]2O[C@H](C)[C@@H](O)[C@H](N)[C@@H]2O)C[C@@H]2O[C@](O)(C[C@@H](O)C[C@@H](O)[C@H](O)CC[C@@H](O)C[C@@H](O)CC(=O)O[C@H]1C)C[C@H](O)[C@H]2C(=O)O (stereo in doubt)
inactive: [1] | [2] | [3] | [4]

CC1(N)CCC(C(C)(C)N)CC1 (stereo not given)
inactive: [1] | [2] | [3] | [4]
